Measured values published in PubChem BioAssay.

The compounds below were run against Carbonic anhydrase 2 (Homo sapiens) (UniProt P00918) (assay: CAII small-molecule binders, profiling panel, biochemical, small-molecule microarray, Alexa647-labelled CAII (AID 1122)). Conditions: CAII-A647 binding fluorescence, higher = more signal.

Point of comparison: CO[C@H]1O[C@H](CO)[C@@H](OC(=O)Nc2ccc(Oc3ccccc3)cc2)[C@H](OC(=O)Nc2ccccc2)[C@H]1OC(=O)Nc1ccccc1, composite z-score 0.467. Against it:
- CC(=O)Nc1cc(Br)ccc1C(=O)O — lower, 0.363
- COC(=O)C[C@H]1O[C@]2(C(=O)N(Cc3ccccc3)c3ccc(NC(C)=O)cc32)[C@@H](C)[C@@H]1[Si](C)(C)c1ccc(OC)cc1 — lower, 0.269
- COCCOC(=O)N1C(=O)[C@@]2(c3cc(C#CCC(C(=O)OC)C(=O)OC)ccc31)[C@H](C(=O)N1CCN(c3ncccn3)CC1)[C@H]1C(=O)O[C@H](c3ccccc3)[C@H](c3ccccc3)N1[C@@H]2c1ccc(OCCO)cc1 — lower, 0.323
- O=c1cccc(C=Cc2ccccc2)o1 — lower, -0.228
- CCCCC(CC)C(O)C1C=CC2C(=O)N(c3ccccc3)C(=O)C2N1Nc1ccccc1 (stereo not drawn) — higher, 0.665
- COc1ccc([Si](C)(C)[C@@H]2[C@@H](CC(=O)N(CCO)Cc3ccccc3)O[C@]3(C(=O)N(C)c4ccccc43)[C@H]2C)cc1 — higher, 0.516
- CC(C)C[C@@H]1NC(=O)[C@H]2C[C@@H](C(=O)NCCCCCNC(=O)CS)[C@@H](c3cccc(OCCO)c3)N2C1=O — higher, 0.561
- O=C(OCCF)C1=CCC(c2cccc(Cl)c2)O1 (stereo not drawn) — higher, 0.593
- O=C(O)[C@@]1(Cc2ccccc2)N=C(c2ccc(OCCCO)cc2)O[C@H]1c1ccccc1 — higher, 0.529
- O=C(CS)NCCCCCCNC(=O)[C@H]1C[C@H]2C(=O)NCC(=O)N2[C@H]1c1ccc(O)cc1 — higher, 0.696
- COCCOC(=O)N1C(=O)[C@@]2(c3cc(C#CCCO)ccc31)[C@H](c1ccc(O)cc1)N1[C@H](c3ccccc3)[C@H](c3ccccc3)OC(=O)[C@H]1[C@@H]2C(N)=O — higher, 0.738
- CC(C)(C)N1CC=CC23O[C@@H]4/C=C\CCCOC(=O)C4[C@H]2C(=O)N(CCO)[C@@H]3C1=O (stereo partly drawn) — higher, 0.872
